Screening results deposited in PubChem by National Center for Advancing Translational Sciences (NCATS).
LASV entry inh – qHTS for Inhibitors of binding or entry into cells for Lassa Virus; Lassa virus pseudotype entry inhibition, cell reporter; Potency, µM (series often up to 37.9 µM), without a hit: at the highest dose activity change, negative = inhibition, hits mostly inhibitors; actives 1.2% (n = 300,000); AID 540256, 2011; calls by dose curve; tested in HEK293 cells; note: potency is the fitted concentration of half-maximal effect; nearly all actives have a fitted effect of over 50% in size
Marburg entry inh – qHTS for inhibitors of binding or entry into cells for Marburg Virus | Potency, µM (highest dose often 37.8 µM), without a hit: at the highest dose activity change, negative = inhibition, actives largely listed as inhibitors | actives 1.8% (n = 300,000) | Marburg virus pseudotyped entry inhibition, cell reporter | AID 540276, 2011; calls by dose curve; tested in HEK293 cells; note: potency is the fitted concentration of half-maximal effect
HCV inh – qHTS Assay for Inhibitors of Hepatitis C Virus (HCV) | Huh7.5.1 HCVcc-Cre infection, luciferase reporter, 44 h | Potency, µM (top dose mostly 41.8 µM), for the others: at the highest dose activity change, negative = inhibition, most hits filed as inhibitors | actives 3.4% (n = 340,000) | AID 651820, 2012; note: potency is the fitted concentration of half-maximal effect
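Luciferase read-out (15 sec integration) after a 15 min room-temperature substrate step quantifies HCVcc-Cre infection. Cells, 1,000 per well, had compound added 4 h post-plating, then virus at ~0.5 moi, and were cultured 44 h.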
Giardia FBPA inh – qHTS Assay for Inhibitors of Fructose-1,6-bisphosphate Aldolase from Giardia Lamblia. A8B2U2. purified Giardia FBPA. Potency, µM (doses to about 59.6 µM), inactives show at the top dose activity, negative = inhibition, hits mostly inhibitors. actives 0.71% (n = 290,000). AID 2451, 2010; note: potency is the fitted concentration of half-maximal effect; nearly all actives have a fitted effect of over 55% in size
Target sequence (A8B2U2 whole entry, looked up): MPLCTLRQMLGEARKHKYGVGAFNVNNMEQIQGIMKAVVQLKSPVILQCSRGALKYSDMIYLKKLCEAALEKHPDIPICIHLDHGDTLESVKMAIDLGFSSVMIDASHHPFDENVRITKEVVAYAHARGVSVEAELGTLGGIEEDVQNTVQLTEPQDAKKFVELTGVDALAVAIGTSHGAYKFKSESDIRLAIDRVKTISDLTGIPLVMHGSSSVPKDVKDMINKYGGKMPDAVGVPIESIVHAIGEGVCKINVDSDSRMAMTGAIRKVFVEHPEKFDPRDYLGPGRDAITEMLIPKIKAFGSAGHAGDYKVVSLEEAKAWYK
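40 nM FBPA preincubated 10 min at RT with compound (up to 57.5 uM final), then substrate plus GAPDH/TPI/NAD/arsenate coupling and diaphorase/resazurin added. Fluorescence read after 20 min at RT, 525/598 nm.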
HCMV antiviral – qHTS Assay for inhibitors of the human cytomegalovirus (HCMV) | HFF cells, HCMV-luciferase reporter, 72 h; hits give low values | activity change, negative = inhibition, % at 57.5 µM | actives 4.5% (n = 410,000); in the data active = activity change below about -60%; inconclusive = no clear call, values can overlap the other calls; inactive = above about -39%
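Human foreskin fibroblasts infected with luciferase-reporter HCMV at MOI 1 PFU/cell, compounds at two doses. Luciferase measured 72 h post infection; normalized to buffer-only basal and Salinomycin (10uM) controls.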
FMDV antiviral – High Throughput Screening for Foot and Mouth Disease Virus Antivirals; Potency, µM (doses to about 57.9 µM), for the others: top-dose activity change, negative = inhibition, most hits filed as inhibitors; FMDV antiviral cell-based qHTS; actives 1.2% (n = 410,000); AID 1159524, 2015; calls by dose curve; tested in HEK293T cells; note: read-out not given here; potency is the fitted concentration of half-maximal effect; nearly all actives have a fitted effect of over 45% in size
The depositor's hits bear a star; [ ] = dose if it differs, or a comment. Most compounds without a hit are left out; they make up all but 8.3% or so of the library. Unless noted, calls come from the whole dose curve; as a rule, active = well fitted curve in the direction sought with a large enough effect; inconclusive = small, poorly fitted or top-dose-only effect, or another doubt; inactive = no such curve, though single readings can be large; an effect the other way counts as inactive or inconclusive. % is set by controls: 0 for no effect and ±100 for the full control effect.

Results for CCCN(C(=O)c1coc(=O)c2ccccc12)c1ccccc1C ?
LASV entry inh: inconclusive; Marburg entry inh: inconclusive; HCMV antiviral: -2; FMDV antiviral: -2%

How did CN1Cc2cnnn2-c2ccccc2C1C#N (stereo not drawn) do in these assays?
HCV inh: 16%[8.37 µM]; HCMV antiviral: -64*; FMDV antiviral: -18%

Results for CCOC(=O)Cc1csc(NC(=O)COc2ccc(N(C)S(=O)(=O)c3cccs3)cc2)n1 ?
LASV entry inh: -28%; Marburg entry inh: inconclusive; HCV inh: inconclusive; Giardia FBPA inh: -8%; HCMV antiviral: 11; FMDV antiviral: 25µM*

How did CCc1ccc(S(=O)(=O)Nc2ccc(O)c3ccccc23)cc1 do in these assays?
HCV inh: -16%; Giardia FBPA inh: -16%; HCMV antiviral: inconclusive; FMDV antiviral: -26%

How did CCCCOc1ccc(CN=C(N)N)cc1Cl do in these assays?
HCV inh: 10µM*; Giardia FBPA inh: 0%; HCMV antiviral: -20; FMDV antiviral: inconclusive

What do the screens show for `COc1ccc(C2=Nn3c(nnc3-c3cccc(OC)c3OC)SC2)c(OC)c1`?
Giardia FBPA inh: 7%

What do the screens show for `CCN(CC)C(=O)C1CCCN(c2ncnc3c2cnn3-c2cccc(C)c2)C1` (stereo not drawn)?
LASV entry inh: -9%; Marburg entry inh: inconclusive; HCV inh: inconclusive; Giardia FBPA inh: -1%; HCMV antiviral: -37; FMDV antiviral: 14µM*

Results for Cc1nc(N2CCCCC2)c2c(C)c(C(=O)Nc3ccc4c(c3)OCCO4)sc2n1 ?
HCV inh: inconclusive; Giardia FBPA inh: -5%; HCMV antiviral: -61*; FMDV antiviral: 0%

How did COc1ccc(NCc2cc3cc4c(cc3n(CC(=O)Nc3ccc(C)cc3C)c2=O)OCO4)cc1 do in these assays?
LASV entry inh: 14%[46.1 µM]; HCMV antiviral: 1; FMDV antiviral: 1%

Results for COC(=O)C1CCCCN1Cc1nc(N(C)C)c2ccccc2n1 (stereo not drawn) ?
FMDV antiviral: -3%

What do the screens show for `Cn1c2c(c(=O)n(C)c1=O)C(C(F)(F)F)(C(F)(F)F)N=C(c1ccc(Cl)cc1)N2`?
LASV entry inh: 2.8µM*; Marburg entry inh: 1µM*; HCV inh: 1.6µM*; Giardia FBPA inh: 4%; FMDV antiviral: 2.2µM*

What do the screens show for `COc1ccc(N2CCN(c3ncnc4onc(-c5ccc(F)cc5)c34)CC2)cc1`?
LASV entry inh: -20%[46.1 µM]; HCMV antiviral: 7; FMDV antiviral: inconclusive

Results for CCOc1ccc(C(C(=O)NCC2CCCO2)N(C(=O)c2snc(C(N)=O)c2N)c2ccc3c(c2)OCCO3)cc1 (stereo not drawn) ?
LASV entry inh: inconclusive; Marburg entry inh: inconclusive; HCV inh: inconclusive; Giardia FBPA inh: 14%; HCMV antiviral: -8; FMDV antiviral: -10%

Results for COc1ccc(S(=O)(=O)N(C)CC(=O)N2CCCCC2)cc1Cl ?
LASV entry inh: 6%; Marburg entry inh: 14%; HCV inh: -1%; Giardia FBPA inh: -5%; HCMV antiviral: -29; FMDV antiviral: -11%

What do the screens show for `Cc1nnc(NC(=O)CSc2nc3ccccc3o2)s1`?
LASV entry inh: -1%; Marburg entry inh: 12%; HCV inh: -2%; Giardia FBPA inh: 0%; HCMV antiviral: 42

How did Cc1ccc2[nH]cc(C(c3ccccc3)c3cccs3)c2c1 (stereo not drawn) do in these assays?
LASV entry inh: -11%[46.1 µM]; Marburg entry inh: inconclusive; HCMV antiviral: -79*; FMDV antiviral: inconclusive

How did Cc1cc(C(=O)NCc2nc(-c3cccc(NC(=O)c4cc(C)oc4C)c3)oc2C)nc(C)n1 do in these assays?
FMDV antiviral: -21%

What do the screens show for `COc1ccc2nc(C(F)(F)Cl)c(C#N)c(N)c2c1`?
HCV inh: 5%; Giardia FBPA inh: -5%; HCMV antiviral: -88*; FMDV antiviral: 21%

Results for COC(=O)[C@@H]1[C@@H](CO)[C@@H]2Cn3c(cccc3=O)[C@H]1N2S(=O)(=O)c1cccc(C)c1 ?
HCMV antiviral: 21

What do the screens show for `CC(Cc1ccccc1)NC(=O)/C=C/c1ccc([N+](=O)[O-])cc1` (stereo not drawn)?
LASV entry inh: -14%; Marburg entry inh: 9%; HCV inh: inconclusive; Giardia FBPA inh: 0%; HCMV antiviral: -9; FMDV antiviral: 5%

Results for O=c1c(-c2ccc(F)c(F)c2)nc2cncnc2n1Cc1ccccc1 ?
Giardia FBPA inh: -11%; FMDV antiviral: -25%

How did CC(=O)c1ccc(N2CCN(C(=O)Nc3ccc(C(C)C)cc3)CC2)cc1 do in these assays?
LASV entry inh: inconclusive; Marburg entry inh: 3.2µM*; HCV inh: 3.2µM*; Giardia FBPA inh: -15%; HCMV antiviral: -82*; FMDV antiviral: 14µM*

What do the screens show for `COc1ccc(-c2cn3c(n2)CCC3)cc1`?
LASV entry inh: -24%; Marburg entry inh: -27%; HCV inh: -5%; Giardia FBPA inh: -3%; HCMV antiviral: 44; FMDV antiviral: 35%

What do the screens show for `CCN(CC)C(=O)Oc1cc2c(-c3cc4cccc(OC)c4o3)cc(=O)oc2cc1C`?
LASV entry inh: inconclusive; Marburg entry inh: 26%[46.1 µM]; HCV inh: 6.3µM*; HCMV antiviral: -17; FMDV antiviral: -15%

How did CCOC(=O)Cn1nc(-c2ccc(C)cc2)ccc1=O do in these assays?
LASV entry inh: 2%; Marburg entry inh: 15%; HCV inh: 19%; Giardia FBPA inh: -4%; HCMV antiviral: 30; FMDV antiviral: 32%

Results for CCCCn1c(SCC(=O)N2c3ccccc3Sc3ccccc32)nc2c1c(=O)n(C)c(=O)n2C ?
LASV entry inh: inconclusive; Marburg entry inh: 11µM*; HCV inh: inconclusive; Giardia FBPA inh: -2%; HCMV antiviral: 3; FMDV antiviral: inconclusive

How did CCOC(=O)Cc1nnc2c(Nc3ccc(Cl)cc3)nc3nonc3n12 do in these assays?
LASV entry inh: inconclusive; Marburg entry inh: inconclusive; HCV inh: inconclusive; Giardia FBPA inh: -5%; HCMV antiviral: -74*; FMDV antiviral: inconclusive

What do the screens show for `COc1cc(C(=O)Nc2cccc(-c3nc4ccccc4o3)c2C)cc(OC)c1OC`?
LASV entry inh: 20%; Marburg entry inh: 10%; HCV inh: 22%; Giardia FBPA inh: 2%; HCMV antiviral: 4; FMDV antiviral: -12%

Results for O=[N+]([O-])c1ccc(S(=O)(=O)CC2CSc3nc4ccccc4n32)cc1 (stereo not drawn) ?
LASV entry inh: inconclusive; Marburg entry inh: inconclusive; HCV inh: inconclusive; Giardia FBPA inh: 2%; HCMV antiviral: -79*; FMDV antiviral: -14%

Results for CCN1CCN(Cc2ccc(NC(=O)c3cc(NC(=O)c4cc(-c5ccc(OC)cc5)n[nH]4)cc(OC)c3)cc2C(F)(F)F)CC1 ?
HCV inh: inconclusive; Giardia FBPA inh: 1%; HCMV antiviral: 52; FMDV antiviral: 13%
